Compounds with a hit are over-represented: about 3% of the library has one in this group of screens.
p53ts 32C kill – qHTS Screen for Compounds that Selectively Target Cancer Cells with p53 Mutations: Cytotoxicity of p53ts Cells at the Permissive Temperature. Potency, µM (doses to about 46.1 µM), without a hit: at the top dose activity change, negative = cytotoxicity, actives largely listed as cytotoxic. H1299-p53A138V at 32C, ATP luminescence viability, 24 h. 130,000 tested, 0.93% active;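 note: 0% = DMSO and -100% = full killing by reference compound; nearly all actives have a fitted effect of over 55% in size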
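H1299-p53 A138V cells (temperature-sensitive p53) exposed 24 h to up to 46 uM compound at 32C, where p53 is wild-type in conformation. Viability read as ATP luminescence and normalised to DMSO and 100 uM tamoxifen. AC50 fitted with the Hill equation.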
CRE-bla Fsk – Cell signaling CRE-BLA (Fsk stim). CHO CRE-bla reporter (cAMP response element driving beta-lactamase), forskolin EC10, beta-lactamase ratio. Potency, µM (series often up to 38.2 µM), for the others: top-dose activity change, negative = inhibition, hits mostly activators. 71,000 tested, 2.5% active; active = well fitted activation curve with a large enough effect in the signal ratio, with a control signal flat, not every such curve was filed as active; inconclusive = small, poorly fitted or top-dose-only effect, or effect the other way, or a change in a side signal; the % refers to the signal ratio; note: % of control where 0% means no effect
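Titrated compounds plus EC10 NKH 477 on CHO CRE-bla cells, 3 h, 37 °C. CCF4, 2 h RT. Ratio 460/530 nm → AC50.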
IkB sig inh – IkB Signaling. ABC-DLBCL IkBa-CBG/CBR dual luciferase ratio, 4 h; response scale: scaled: untreated 0%, proteasome inhibitor 100%. Potency, µM (top dose mostly 57.1 µM), for the others: at the highest dose IkBa stabilization activation. 110,000 tested, 0.04% active; active = well fitted curve in the direction sought with a large enough effect in the signal ratio, not every such curve was filed as active; inconclusive = small, poorly fitted or top-dose-only effect, or a change in a side signal; the % refers to the signal ratio;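 note: the direction sought is a rising ratio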
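In this assay, an IκBα–CBG68 fusion accumulates when IKK-driven degradation is blocked; native CBR normalizes for cell number. OCI-Ly3 cells were treated 4 h with compound and doxycycline, then green and red light read after Chroma-Glo addition.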
Imprint erasure – qHTS Assay for Compounds that Induce Erasure of Genomic Imprints. mouse ES Peg3-LacZ reporter, beta-gal luminescence, 40 h. Potency, µM (doses to about 60.7 µM), without a hit: top-dose activity change, positive = activation, hits mostly activators. 110,000 tested, 0.02% active
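Gelatin-coated wells received 300 freshly trypsinized female ES cells with a Peg3LacZ-Neo reporter on the maternal allele, then incubated 40 hours at 37C. BetaGlo was added for 5 minutes at room temperature before a single luminescence read.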
p53ts 39C tox – qHTS Screen for Compounds that Selectively Target Cancer Cells with p53 Mutations: Cytotoxicity of p53ts Cells at the Nonpermissive Temperature. Potency, µM (highest dose often 46.1 µM), inactives show top-dose activity change, negative = cell killing, most hits filed as cytotoxic. 130,000 tested, 1.5% active. AID 902, 2007. H1299-p53A138V viability at 39C, ATP luminescence, 24 h; note: % is set by controls: 0 for no effect and ±100 for the full control effect; nearly all actives have a fitted effect of over 55% in size
* marks the source's active call; other numbers are inactive results; ? = inconclusive; . = not tested or not shown; [ ] = another dose, or the depositor's remark. Unless noted, calls come from the whole dose curve; as a rule, active = well fitted curve in the direction sought with a large enough effect; inconclusive = small, poorly fitted or top-dose-only effect, or another doubt; inactive = no such curve, though single readings can be large; an effect the other way counts as inactive or inconclusive. Potency is the fitted concentration of half-maximal effect.

SMILES	p53ts 32C kill	CRE-bla Fsk	IkB sig inh	Imprint erasure	p53ts 39C tox
CC(C)(C)[Si](C)(C)c1c2c(nc3ccc(OCc4ccccc4)cc13)-c1cccc(=O)n1C2	-18%	7.9µM*	.	-1%	-20%
COc1ccc(-c2nnc(NC(=O)c3ccc(S(=O)(=O)N4CCc5ccccc5C4)cc3)o2)cc1	-18%	1%	?	-7%	?
COc1ccc(-c2nnn3c2nc(NCc2ccccc2)c2ccccc23)cc1	-4%	.	?	-11%[10.9 µM]	-13%
CCOCCCNC(=O)c1cc2c(-c3ccc(Cl)cc3)nn(C)c2s1	0%	2µM*	4%	-17%	-14%
COCC(=O)Nc1c(C(=O)Nc2ccccc2OC)oc2ccccc12	-13%	8%	0%	-2%	-14%
CSCc1nnc(NC(=O)c2ccc(S(=O)(=O)N(CC(C)C)CC(C)C)cc2)o1	-4%	-13%	0%	-24%	13µM*
Cc1cccc(-c2nc(S(=O)(=O)c3ccccc3)c(N3CCN(c4ccccc4)CC3)o2)c1	7%	.	-1%	-10%[10.9 µM]	21%
COc1cc2nc(N3CCNCC3)nc(N)c2cc1OC	6%	11%	6%	0%	1%
CC[C@@]1(O)C(=O)COc2c1cc1n(c2=O)Cc2c-1nc1cccc(C(C)C)c1c2[Si](C)(C)C	-7%	13µM*	.	-19%	-10%
COc1ccc(OCCSc2nnc3sc4ccccc4n23)cc1	34%	0.5µM*	?	-24%	8%
CCCN(CCC)C(=O)C1CCN(c2cc(C)nc3c(-c4ccc(Cl)cc4)c(C)nn23)CC1	-7%	.	?	-10%[10.9 µM]	-24%
CC1CCC(NC(=O)C2(C)Cc3ccccc3C(=O)N2Cc2ccccc2Cl)CC1 (centres undefined)	0%	.	?	-10%[10.9 µM]	-29%
COc1ccc(CCn2c(N)c(C#N)c3nc4ccccc4nc32)cc1OC	3%	16µM*	-2%	-1%	4%
Cc1ccc(NC(=O)CSc2nc3nc(C)cc(C)c3c(=O)[nH]2)cc1	-10%	3.2µM*	8%	.	-2%
CC1=C(c2ccc(C)cc2)S(=O)(=O)NC1=NCCCN1CCN(c2ccccc2F)CC1	4%	.	0%	-12%[10.9 µM]	5%
COC(=O)c1ccc2c(=O)n(CCCCCC(=O)N3CCN(c4cc(Cl)ccc4C)CC3)c(=O)[nH]c2c1	6.3µM*	.	0%	-11%[10.9 µM]	4µM*
Cc1nc2cc(NC(=O)NCc3ccc4c(c3)OCO4)ccc2o1	0%	-12%	5%	2%	-4%
CC1(C)Cc2c(sc(NC(=O)c3ccco3)c2C#N)CO1	10µM*	16%	-3%	-59%	13µM*
CC1(C)Cc2ccccc2-c2nnc(SCC(=O)N3CCN(c4ccccc4)CC3)n21	-10%	3%	?	-13%	1%
CN(C)c1ccc(-c2nc(-c3ccccn3)no2)cc1[N+](=O)[O-]	-19%	.	0%	-8%[10.9 µM]	-12%
N#CCCn1c2ccccc2c2nc3ccccc3nc21	-6%	3.2µM*	-1%	3%	-8%
O=c1c(-c2ccc(Cl)cc2)nc2cnc(N3CCOCC3)nc2n1Cc1ccc(F)cc1	-7%	6.3µM*	-1%[11.4 µM]	9%	-2%
Cc1ccc(-n2ncc(C(=O)NCCN3CCc4ccccc4C3)c2C2CCNCC2)cc1C	3%	.	2%	5%[10.9 µM]	-4%
COC(=O)[C@@H](NC(=O)c1cc(-c2ccccc2)nc2ccccc12)c1ccccc1	.	-4%	-4%	.	.
Fc1ccc(C2=CC(c3ccc(F)cc3)n3c(nc4ccccc43)N2)cc1 (centres undefined)	10µM*	.	?	-21%[10.9 µM]	13µM*
SMILES	p53ts 32C kill	CRE-bla Fsk	IkB sig inh	Imprint erasure	p53ts 39C tox
CCN(C(=O)c1cc2c(=O)n(CC)c3ccccc3c2s1)c1cccc(C(F)(F)F)c1	6%	.	?	-15%[10.9 µM]	3%
Cc1ccc(C)c(S(=O)(=O)c2nnn3c2nc(N2CCCCC2)c2sccc23)c1	15%	.	?	-17%[10.9 µM]	-2%
Cc1cc2c(cc3c(SCc4cccc(F)c4)nnc(C)n32)o1	-5%	.	-1%	-15%[10.9 µM]	-28%
O=C(CCS(=O)(=O)c1nc(-c2cccs2)cc(C(F)(F)F)n1)Nc1cccc(O)c1	?	.	0%	7%[10.9 µM]	13µM*
Cc1ccc2nc(-c3ccccc3)cn2c1	0.5µM*	-9%	?	-93%	0.63µM*
COCc1nn2cc(-c3ccc(C)cc3)nc2s1	10µM*	.	15%	-24%[10.9 µM]	13µM*
COc1ccc(OCC(=O)Nc2cc(-c3nc4ccccc4s3)ccc2C)cc1	-25%	.	2%	-16%[10.9 µM]	16µM*
CCc1nc2cc(C)nn2c2nc3ccccc3n12	-5%	3.2µM*	0%	-9%	6%
O=C(O)c1cccc(COc2ccc(CO)cc2Cl)c1	5µM*	-14%	?	-93%	4µM*
CCc1ccc(NS(=O)(=O)c2cc(-c3cnc(C4CC4)o3)ccc2C)cc1	31%	.	14%	15%[10.9 µM]	20µM*
CN(C)c1ncc2nc(-c3cccs3)c(=O)n(C[C@H]3CCCO3)c2n1	12%	1.6µM*	2%[11.4 µM]	-3%	-3%
O=C1C=C(NCCc2cc(Br)c(O)c(Br)c2)C(=O)c2ncccc21	?	23%[7.6 µM]	?	-40%[10.9 µM]	?
COC(=O)C(C#N)c1nc2ccccc2nc1N1CCCC1 (centres undefined)	15%	10µM*	-3%	-14%	6%
N#Cc1cccc(-c2nc(Nc3ccccc3)c3ccccc3n2)c1	-20%	?	0%[11.4 µM]	-11%	?
Cc1ccc(-n2nc3c(N4CCCC(C(=O)NCc5ccccc5C)C4)nnc(C)c3c2C)cc1 (centres undefined)	?	.	?	5%[10.9 µM]	?
Cc1ccc(-n2ncc3c(N4CCCCC4)ncnc32)cc1	1.6µM*	.	?	-74%[10.9 µM]	1.6µM*
COC(=O)c1sc(N2C(=O)C(O)=C(C(=O)c3ccc(C)o3)C2c2ccc(F)cc2)nc1C (centres undefined)	-7%	4µM*	0%	-5%	5%
COC(=O)c1c(C#N)c(N)nc2c1CCC2	3%	2µM*	0%	-1%	-5%
FC(F)(F)c1cc(CO[C@@H]2CCCN[C@H]2c2ccccc2)cc(C(F)(F)F)c1	?	2%	-7%	.	20µM*
CCc1ccc(-c2nc(-c3cc4ccccc4oc3=O)sc2C)cc1	-9%	.	6%	3%[10.9 µM]	41%
CC(=O)c1ccc(NC(=O)c2nc(-c3ccccc3)n(-c3ccccc3Cl)n2)cc1	-6%	.	-1%	-13%[10.9 µM]	-9%
C=CCn1c(-c2ccccc2)nc2nc3ccccc3nc21	-6%	2µM*	-4%	-5%	3%

Source: PubChem (National Center for Advancing Translational Sciences (NCATS))
